Reference: ChEMBL document CHEMBL3988442, “University of Dundee, Small-Polar-MMV Screening Library” (2021)
Out of some 48,000 compounds screened, about 13,000 (27%) showed an effect of 50% or more. The list shows a part of the results.

tested on: Wolbachia pipientis; assay: Anti-Wolbachia Cell-Based Screen; type: functional; design: scale not given: in the data most compounds retested in dose-response had high values; conditions: 5 µM

| Compound | Percent Effect [%] |
| --- | --- |
| COc1cccc(-c2nc(C)c(C(=O)NC(CO)CCSC)s2)c1 (stereo not drawn) | -11.86 |
| COCCC1COC2(CCN(C(=O)C3CCC3)CC2)C1 (stereo not drawn) | -7.726 |
| O=C(c1ccc(F)cc1)N1CCOC(c2nc(-c3ncccn3)no2)C1 (stereo not drawn) | 124.8 |
| O=C(COC1CCCCC1)N1CCCC(n2ccnc2)C1 (stereo not drawn) | 76.06 |
| CO[C@@H]1CCN(Cc2ccoc2)C[C@@H]1Cc1ccccc1.O=C(O)C(F)(F)F | 89.22 |
| CCC1=N[C@@]2(CC[C@@H]3CN(C(=O)NC(C)C)C[C@@H]32)C(=O)N1C | -5.226 |
| CC(=O)N1CC[C@H]2OCC[C@@]2(C(=O)NCc2ccco2)C1 | 16.6 |
| Cc1ccc(C(=O)N2C[C@@H]3CC[C@H](C2)N(Cc2ccccc2)C3)cn1 | 101.3 |
| COc1cccc(CNCc2nc3ccccc3c(=O)[nH]2)c1 | 145 |
| O=C(CCN1CCN(c2ccc3nncn3n2)CC1)N1CCCCC1 | 90.26 |
| Nc1ccc(CC2COc3ccccc3C2)cn1 (stereo not drawn) | 18.77 |
| CCn1nccc1CNC(=O)NC1CCCCC1 | 13.66 |
| Cc1ccc(C)c(-n2cc(CN3CCOCC3)c(-c3ccccc3)n2)c1 | 9.149 |
| CC(C)CCC(=O)NCCc1ccn(-c2ccccc2)n1 | 127.8 |
| O=C(O)C(c1ccc2c(c1)OCO2)N1CCC(C(=O)N2CCCC2)CC1 (stereo not drawn) | 0.296 |
| Cn1cc(CN2C[C@H]3CCC[C@@H](CNc4nccn4C)[C@H]3C2)cn1.O=C(O)C(F)(F)F | -10.56 |
| CCN(CC)[C@@H]1CN(S(=O)(=O)c2cn(C)cn2)[C@@H]2CCCO[C@H]12 | -3.081 |
| CS(=O)(=O)CCN1CC(c2ccccc2)(c2ccccc2)CCC1=O | -17.1 |
| CN1CCOC(CNCc2cccc(OCc3ccccn3)c2)C1 (stereo not drawn) | -19.83 |
| CCC(C)C(=O)NCc1cc(Br)c(OC)c(OC)c1 (stereo not drawn) | -3.921 |
| O=c1c(CN2CCCCC2)coc2ccc(Cl)cc12 | -1.352 |
| CS(=O)(=O)NCCNC(=O)c1cnc(-c2ccccc2)nc1 | 5.162 |
| CN(C)Cc1cc(=O)n2c(n1)CN(C(=O)Cc1cccs1)CCC2.O=C(O)C(F)(F)F | 4.562 |
| CCOc1ncccc1CN1Cc2ncccc2C1=O | 24.49 |
| CS(=O)(=O)NC1CCN(Cc2ccc(OCc3ccccn3)cc2)CC1 | -10.21 |
| CC(C)NC(=O)c1cc2c(nc1N(C)C)CCN(S(=O)(=O)C1CC1)CC2 | -5.433 |
| Cn1ncc2c(=O)[nH]c(N3CCCC3c3cccc(Cl)c3)nc21 (stereo not drawn) | -9.423 |
| Cc1c(Cl)ccc2ccc(NC(CO)CO)nc12 | -19.83 |
